We go through 63 compounds from PubChem BioAssay AID504466 (National Center for Advancing Translational Sciences (NCATS), 2011).

About 4,200 (1.3%) of roughly 330,000 compounds were called active. Where a call stands in place of a potency, no number is given. Inconclusive results (about 6%) are left out. The sample holds actives, similar compounds and a random draw of the others, so the mix is not that of the screen. A number with no mark means an inactive call. Calls follow the shape of the dose curve; as a rule, active = well fitted activation curve with a large enough effect; inconclusive = small, poorly fitted or top-dose-only effect; inactive = no such curve, though single readings can be large or run the other way.
Potency is read from the fitted curve at half-maximal effect.

The experiment is described as follows: qHTS screen for small molecules that induce genotoxicity in human embryonic kidney (HEK293T) cells expressing luciferase-tagged ELG1. Also: nearly all actives have a fitted effect of over 60% in size. Conditions: HEK293T ELG1-luciferase reporter, luminescence, 16 h; series mostly up to 46 µM. The procedure, abridged:
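After overnight (16 hr) compound treatment at 37 °C, ELG1-luciferase HEK293T cells were lysed with ONE-Glo; luminescence quantified 30 min later at room temperature.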
With `COc1c(O)cc2oc(-c3ccc(O)c(O)c3)cc(=O)c2c1O`, the Potency is 20.6 µM (active). Turning to `CCn1c2ccc(F)cc2c2nnc(SCCN3CCOCC3)nc21`, the Potency result is “inactive”. `COc1ccc2nc(NC(=O)[C@@H]3CCCN3C(=O)c3cccs3)sc2c1`: the Potency entry was “inactive”. Same read-out and setting: the value for `Cc1cccc(NC(=O)COc2ccccc2C)n1` was 18.4 µM (active). For `CSc1ncccc1C(=O)Nc1ccc2c(c1)OCO2`, the Potency result was “inactive”. Take `C/C(CC(=O)Nc1ccc(N(C)C)cc1)=N\NC(=O)c1ccccc1F`: the Potency result is “inactive”. `Cc1cc(C(=O)COC(=O)C2CC2)c(C)n1-c1ccc(F)cc1`: the Potency was 2.59 µM (active). In the case of `CCC(=O)N1CCCc2ccccc21`, the Potency entry is “inactive”. For the compound `CS(=O)(=O)c1ccc(C(=O)NNC(=O)c2cccs2)cc1`, the Potency entry is “inactive”. Regarding `O=C(COC(=O)c1ccc2c(c1)OCCO2)NCc1ccccc1Cl`, the Potency result is “inactive”. `CCOc1ccc2nc(C(=O)N3CCCC(C)C3)sc2c1` (stereo not drawn): the Potency was 10.3 µM (active). For the compound `O=C1/C(=C/c2cccs2)CCc2ccccc21`, the Potency is 8.2 µM (active).

For the compound `Cc1ccnc(Nc2nc3ccccc3s2)n1`, the Potency is 2.06 µM (active). With `CC(C)COc1ccc(C(=O)NNC(=O)CCC(=O)c2cccs2)cc1`, the Potency result was “inactive”. As for `COC(=O)[C@@]1(C)[C@H]2C(=O)N(Cc3ccccc3)C(=O)[C@H]2[C@H]2CN=C(SCC3CC3)N21`, the Potency result is “inactive”.

Consider `O=c1c2ccccc2nc(N/N=C/c2ccccc2)n1O`, for which the Potency entry is “inactive”. For the compound `O=C(Nc1ccncc1)c1cc2ccccc2o1`, the Potency result was “inactive”. As to `C[C@H]1COC(=O)[C@H](CC(=O)OC(C)(C)C)C/C=C\C[C@@H](CC(=O)N[C@H](CO)Cc2ccccc2)C(=O)N1`, the Potency entry was “inactive”.

In the case of `Cc1ccc(OCCCC(=O)N2CCOCC2)c(C)c1`, the Potency was 20.6 µM (active).

As to `COc1ccccc1NC(=O)COC(=O)CNC(=O)C1CCCCC1`, the Potency entry was “inactive”. Take `Cc1cc(C)nc(Nc2n[nH]c(-c3ccccc3N)n2)n1`: the Potency was 2.31 µM (active). Consider `Nc1ncc(-c2cc3ccccc3oc2=O)s1`, for which the Potency was 2.59 µM (active). Take `CC(=O)Nc1ccc(S(=O)(=O)NCC(=O)OCC(=O)c2ccc[nH]2)cc1`: the Potency entry was “inactive”.

Take `COC(=O)[C@]1(C)N[C@H](CN(C)C(=O)c2ccc(C(C)(C)C)cc2)[C@@H]2C(=O)N(C)C(=O)[C@@H]21`: the Potency entry was “inactive”. Turning to `CCOc1ccccc1/C=N/Nc1nc2ccccc2o1`, the Potency entry is “inactive”. With `C/C(=N\NC(=O)Cc1ccc(F)cc1)c1ccc(F)cc1`, the Potency result is “inactive”. As to `CSc1ncccc1C(=O)Nc1cccc(S(=O)(=O)N2CCOCC2)c1`, the Potency result is “inactive”. `O=C(NCCC1=CCCCC1)C1CCN(Cc2cnn(-c3ccccc3)c2-n2cccc2)CC1`: the Potency result was “inactive”. Take `CCOc1ccc(C(=O)Nc2ccncc2)cc1`: the Potency entry is “inactive”. In the case of `Cc1cccc(N2O[C@H]3C=CC2CCCC3)n1`, the Potency result is “inactive”. Take `O=C(Nc1cccc([N+](=O)[O-])c1)c1ccc2c(c1)OCO2`: the Potency result is “inactive”.

Turning to `COc1cccc(NC(=O)COc2cccnc2[N+](=O)[O-])c1`, the Potency result is “inactive”.

For `Cc1ccc(OCCCC(=O)NC(C)c2ccccc2)c(C)c1` (stereo not drawn), the Potency entry is “inactive”. For `CC(C)Sc1ncnc2c1cnn2-c1ccccc1`, the Potency is 8.2 µM (active).

Regarding `CCOc1cccc(C(=O)Nc2nnc(-c3cccs3)s2)c1`, the Potency was 1.16 µM (active).

As to `O=C(COC(=O)c1cc(S(=O)(=O)N2CCOCC2)ccc1F)NC1CC1`, the Potency entry is “inactive”. As to `O=C(Nc1ccccc1)c1ccco1`, the Potency result was “inactive”.

As to `CCCCNS(=O)(=O)CCNCc1ccccc1OC`, the Potency result was “inactive”. Same read-out and setting: the value for `O=C(Nc1cccnc1Cl)c1cc(-c2cccc(Cl)c2)on1` was “inactive”; that for `O=C(CSCc1ccccc1)N1CCc2ccccc21` was 2.59 µM (active); that for `CC(=O)c1c(C)[nH]c(C(=O)COC(=O)c2cccs2)c1C` was “inactive”.

On to `CN(C(=O)c1cccc(NC(=O)Cc2cccc([N+](=O)[O-])c2)c1)C1CCCCC1`, for which the Potency result was “inactive”. For `CC(=O)N(O)CCCCCNC(=O)CCC(=O)N(O)CCCCCNC(=O)CCC(=O)N(O)CCCCCNC(=O)CCC(=O)O`, the Potency entry is “inactive”. In the case of `C[C@H](CO)N1C[C@H](C)[C@@H](CN(C)S(=O)(=O)c2ccc(F)cc2)Oc2c(NC(=O)Nc3ccccc3)cccc2C1=O`, the Potency entry is “inactive”.

In the case of `C=C(C)CSc1nnc(-c2ccc(C)cc2)n1N`, the Potency is 10 µM (active). As for `O=C(OCC(=O)N1CCCC1)c1ccco1`, the Potency result was “inactive”. Turning to `C=CCSc1nnc(NC(=O)c2ccc(NC(C)=O)cc2)s1`, the Potency entry is “inactive”. As for `Cc1ccc(C(=O)NCCNC(=O)c2cnccn2)cc1`, the Potency entry was “inactive”. Regarding `CCOC(=O)CSc1nnc(NC(=O)c2cccc(S(=O)(=O)N3CCCC3)c2)s1`, the Potency entry is “inactive”. Consider `O=C(c1ccc(S(=O)(=O)NCc2ccco2)cc1)N1CCN(c2ccccc2)CC1`, for which the Potency result was “inactive”. On to `Cc1cccc(NC(=O)c2ccc(S(=O)(=O)N(C)c3ccccc3)cc2)n1`, for which the Potency entry is “inactive”. Consider `CC(C)NC(=O)Nc1cccc2c1O[C@@H](CN(C)S(=O)(=O)c1ccc(F)cc1)[C@@H](C)CN([C@H](C)CO)C2=O`, for which the Potency entry is “inactive”.

Turning to `Cc1nc2ccc(S(=O)(=O)N(C)CC(=O)NC(C)c3ccccc3)cc2s1` (stereo not drawn), the Potency result is “inactive”. With `Cc1ccc(C(=O)CSc2ccccc2C(=O)O)cc1`, the activity change, positive = activation is 12.5% [at 9.26 µM]. Take `O=C(Nc1ccon1)c1sc2ccccc2c1Cl`: the Potency is 13 µM (active). Same read-out and setting: the value for `O=C(CCNC(=O)c1ccccc1)NN=Cc1ccc(Br)o1` was “inactive”; that for `c1ccc2c(CCN3CCNC[C@H]3Cc3cccc4ccccc34)cccc2c1` was “inactive”. Same read-out and setting: under `CC(C)=C(NC(=O)c1ccccc1)C(=O)N/N=C(\C)c1ccccc1O` stands “inactive”; under `Cc1nn(C)cc1N1C(=O)c2cccc3c(N)ccc(c23)C1=O`, “inactive”; under `COc1ccc(C2=NN(c3nc4ccccc4s3)C(=O)C2)cc1`, “inactive”. For `COc1ccccc1N(CC(=O)N/N=C(\C)c1ccccc1O)S(=O)(=O)c1ccc(C)cc1`, the Potency result was “inactive”. For the compound `Cc1ccc(Cl)cc1NC(=O)c1ccccn1`, the Potency result is “inactive”.

Consider `CCOC(=O)COc1cc(O)c2c(=O)cc(-c3ccccc3)oc2c1`, for which the Potency result is “inactive”.
